# Screening data as filed in PubChem.
# Dicer inh = inhibitors of human Dicer processing of pre-microRNA; Q9UPY3; cat-ELCCA pre-miR-21 Dicer processing, chemiluminescence; active compounds read high; z-score at 25 µM; 47,000 tested, 6% active; AID 1347074; in the data active means z-score above about 3, passing the limit was not always enough;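 further: plate controls were vehicle for no effect and no enzyme for full effect; higher signal means more uncleaved substrate so more Dicer inhibition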
# An asterisk follows results filed as active. The sample as a whole holds a higher share of hits than the screen did.
SMILES,Dicer inh
Cc1cc(C)n(-c2ccc3cccc(N)c3n2)n1,0.98
O=C1/C(=C/c2ccc(Cl)cc2)COc2ccc(F)cc21,-0.51
CC(=O)Oc1c(I)c(=O)n(C)c2ccccc12,-0.68
C=CCN1C(=O)C(O)(CC(=O)c2ccc(OC)cc2OC)c2cc(Br)ccc21 (configuration not stated),-0.27
COc1ccc(CC2(O)CCC3(CC2)OCCO3)cc1,0.53
NC(=O)Cc1nc(-c2ccc(Br)cc2)cs1,3.2*
CCOC(=O)c1sc2nc(C)n(Cc3csc(-c4ccc(Cl)cc4)n3)c(=O)c2c1C,-1
O=C(O)c1cccc2cccc(Sc3cccc4ccccc34)c12,0.88
N#C/C(=C1/SC=C(c2ccc(Cl)cc2)N1c1ccccc1)c1nc2ccccc2[nH]1,8.7
COc1ccc(Cl)cc1N1C(=O)c2ccncc2C1=O,2.9
CC1(C)CC(=O)C=C(SCc2ccc(Cl)cc2)S1,4*
CCOC(=O)c1c(C)oc2ccc(NS(=O)(=O)c3cccs3)cc12,-0.75
CC(C)CNc1nc(Oc2ccc(=O)n(C)n2)nc(N2CCOCC2)n1,1.6
Cc1cc(C)c2nc(NC3=NC(c4ccccc4)CC(=O)N3)nc(C)c2c1 (configuration not stated),3.5*
Cc1nc(-c2ccc(-c3ccccc3)cc2)cs1,0.49
CCCCC1(COC(=O)Nc2cccc(Cl)c2)C(=O)N(c2ccccc2)N(c2ccccc2)C1=O,1.8
Cc1ccc(-c2nnn(CC(=O)NNC(=O)N3CCOCC3)n2)cc1,-1.1
O=C(c1cnn2c(C(F)F)cc(-c3ccccc3)nc12)N1CCc2ccccc2C1,-0.17
CC(C)OC(=O)c1cnn2c(C(F)(F)F)cc(-c3ccc(F)cc3)nc12,4.7*
C=CCN1C(=O)C2(/C(=C(/O)c3ccccc3)C(=O)C(=O)N2CCOC)c2ccccc21 (configuration not stated),1.7
CN(NS(=O)(=O)c1ccc(Cl)c(Cl)c1)c1cccc(F)c1C#N,3.6*
CSc1nnc(C)n1-c1ccc(OCc2ccccc2)cc1,-0.46
Cc1ccccc1OCc1nc2c3c4c(sc3ncn2n1)C(C)(C)NC(C)(C)C4,-0.15
O=[N+]([O-])c1cc(Cl)ccc1Oc1c(Cl)cccc1Cl,2
CC(C#N)Oc1ccc(Cl)cc1Cl (configuration not stated),1.5
SMILES,Dicer inh
Cc1cc(C)c2c(N)c(C(=O)c3ccccc3)sc2n1,-0.42
CCOC(=O)/C(C#N)=C/c1ccc(Br)cc1,0.77
OCCSc1ccc(Oc2ccc(SCCO)cc2)cc1,-1.5
N#Cc1c(-c2ccc(F)cc2)c2c([nH]c1=O)-c1ccccc1CC2,0.96
COc1cscc1C(=O)NNC(=O)c1cccc(C(F)(F)F)c1,1
Cn1c2c(c3ccccc31)/C(=N/OC(=O)c1ccc(C(C)(C)C)cc1)CCC2,-1.2
N#Cc1c(-c2ccc(F)cc2)c2c([nH]c1=O)-c1ccccc1SC2,3.5*
Cc1cccc(S(=O)(=O)Nc2ccc(-c3cn4cccc(C)c4n3)cc2)c1,10
Cc1nc(Nc2ncc3c(n2)CC(C)CC3=O)nc2ccccc12 (configuration not stated),1.5
Cc1ccc(NC(=O)CCC(=O)O)cc1,-0.07
O=C(Cn1nc(-c2ccc(F)cc2)c2ccccc2c1=O)c1ccc(F)cc1,0.18
CCOCCOC(=O)C1=C(C)NC2=C(C(=O)CC(c3cccs3)C2)C1c1ccc(C)s1 (configuration not stated),-3.5
Nc1cccc(-c2nc3ccccc3[nH]2)c1,-0.02
CCCCC(=O)N(c1ccc2oc(=O)sc2c1)S(=O)(=O)c1ccc(OC)c(OC)c1,3.9*
CCSCCOC(=O)C1=C(C)NC2=C(C(=O)CC(c3ccccc3)C2)C1c1ccccc1F (configuration not stated),4*
NC1=Nc2cccc3cccc(c23)N1,26*
CN(C)C=NC1=C(c2ccccc2)C(=O)c2ccccc21,1.7
COc1ccc(-c2c(C(F)(F)F)nn(C)c2NC(=O)C(C)(C)C)cc1,-0.02
C=CCN1C(=O)C(O)(CC(=O)c2ccc(OCC)cc2)c2cc(Br)ccc21 (configuration not stated),2.1
CC1=C(C(=O)OCc2ccccc2)C(c2cccc(O)c2)C2=C(CC(C)(C)CC2=O)N1 (configuration not stated),-0.45
Cc1nc2c(s1)c(C)nn2-c1ccccc1,0.81
C=CCc1nc(C)c(CC(=C)C)c(=O)[nH]1,0.74
COC(=O)COc1c(C(=O)OC)sc2ccccc12,0.21
Cc1ccc(C2C(C#N)=C(SCC(=O)Nc3ccc(Br)cc3)NC3=C2C(=O)CCC3)o1 (configuration not stated),-0.81
Cc1cc(C)c(C(=O)CC2(O)C(=O)Nc3ccc(Cl)cc32)c(C)c1 (configuration not stated),4.6*
SMILES,Dicer inh
CC(=O)c1cc2cc([N+](=O)[O-])ccc2o1,0.51
Cc1ccc(N2C(=O)C(c3ccccc3)C(N3CCOCC3)C2=O)cc1 (configuration not stated),3.1*
CS/C(N)=N/N=C/c1c(Cl)cccc1Cl,0.62
Cn1c2c(c(=O)n(C)c1=O)C(c1ccsc1)C1=C(N2)c2ccccc2C1=O (configuration not stated),7.8*
Cn1c(=O)c2c(-c3ccc(F)cc3)cc(-c3cccc(F)c3)nc2n(C)c1=O,2.2
Cc1csc(C(=O)O/N=C/c2ccc(Cl)cc2Cl)c1,0.04
CC1=C(C(=O)OCCOC(C)C)C(c2ccc(O)cc2)C2=C(CCCC2=O)N1 (configuration not stated),0.26
